Experimental data from PubChem BioAssay AID1159580 (chemical genetic matrix, 2015).
“And” between values parts separate entries of the source, which are not always exact repeats. Equal values may be shown once. Hit rate of the full screen: of about 5,500 compounds, about 2,000 (36%) were called active. Another 18% or so got no clear call; they are omitted. Rule as the data show it: active = normalized growth mostly below about 0.91 (no sharp cut-off); inconclusive = no clear call, values can overlap the other calls; inactive = mostly above about 0.92. Some of the results follow.

Assay: chemical genetic growth profiling, strain panel (AID 1159580);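 also: tested at 20 µM; growth read once vehicle control cultures reached saturation at 30 °C; 1 = growth at the plate median or of vehicle wells; lower values mean less growth of the strain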
Conditions: S. cerevisiae deletion strains, growth OD

Measured: normalized growth

O=c1cc(-c2ccccc2)oc2c(O)c(O)ccc12
active: locus YDL192W, strain arf1, stronger effect = lower value 0.88 | locus YDR137W, strain rgp1, stronger effect = lower value 0.664 | locus YJL187C, strain SWE1 (second series), stronger effect = lower value 0.844
inactive: locus YAL021C, strain ccr4, stronger effect = lower value 0.913 | locus YAL026C, strain drs2, stronger effect = lower value 0.977 | locus YAL030W, strain snc1, stronger effect = lower value 0.99 | locus YBL061C, strain skt5, stronger effect = lower value 0.995 | locus YBR009C, strain hhf1, stronger effect = lower value 0.98 | locus YBR021W, strain FUR4, stronger effect = lower value 0.955 | locus YBR023C, strain chs3, stronger effect = lower value 0.997 | locus YBR171W, strain sec66, stronger effect = lower value 0.964 | locus YBR229C, strain ROT2, stronger effect = lower value 0.974 | locus YBR231C, strain swc5, stronger effect = lower value 0.98 | locus YBR279W, strain paf1, stronger effect = lower value 0.99 | locus YCL011C, strain gbp2, stronger effect = lower value 0.984 | locus YCL016C, strain dcc1, stronger effect = lower value 0.98 | locus YCL029C, strain bik1, stronger effect = lower value 0.956 | locus YCL061C, strain MRC1, stronger effect = lower value 0.981 | locus YCL069W, strain vba3, stronger effect = lower value 0.985 | locus YCR088W, strain abp1, stronger effect = lower value 0.991 | locus YDL005C, strain med2, stronger effect = lower value 0.991 | locus YDL035C, strain GPR1, stronger effect = lower value 0.863 | locus YDL040C, strain nat1, stronger effect = lower value 0.992 | locus YDL074C, strain BRE1, stronger effect = lower value 0.808 | locus YDL101C, strain DUN1, stronger effect = lower value 0.948 | locus YDL185W, strain tfp1, stronger effect = lower value 0.972 | locus YDR001C, strain nth1, stronger effect = lower value 0.995 | locus YDR069C, strain doa4, stronger effect = lower value 0.936 | locus YDR101C, strain arx1, stronger effect = lower value 0.973 | locus YDR150W, strain NUM1, stronger effect = lower value 0.984 | locus YDR159W, strain sac3, stronger effect = lower value 0.971 | locus YDR162C, strain NBP2, stronger effect = lower value 0.834 | locus YDR195W, strain ref2 1.03 | locus YDR297W, strain sur2, stronger effect = lower value 0.988 | locus YDR318W, strain mcm21, stronger effect = lower value 0.991 | locus YDR334W, strain swr1, stronger effect = lower value 0.942 | locus YDR335W, strain msn5, stronger effect = lower value 0.979 | locus YDR388W, stronger effect = lower value 0.989 | locus YDR392W, strain spt3, stronger effect = lower value 1 | locus YDR502C, strain sam2, stronger effect = lower value 0.96 | locus YEL003W, strain gim4, stronger effect = lower value 0.983 | locus YEL037C, strain rad23, stronger effect = lower value 0.986 | locus YEL061C, strain CIN8 (second series), stronger effect = lower value 0.99 | locus YEL061C, strain CIN8, stronger effect = lower value 0.978 | locus YER015W, strain faa2, stronger effect = lower value 0.99 | locus YER016W, strain bim1, stronger effect = lower value 0.983 | locus YER110C, stronger effect = lower value 0.962 | locus YER111C, strain swi4, stronger effect = lower value 0.983 | locus YER155C, strain BEM2 (second series), stronger effect = lower value 0.982 | locus YER155C, strain BEM2, stronger effect = lower value 1.02 | locus YER167W, strain BCK2, stronger effect = lower value 1 | locus YFR010W, strain ubp6, stronger effect = lower value 0.944 | locus YGL078C, strain dbp3, stronger effect = lower value 0.98 | locus YGL086W, strain mad1, stronger effect = lower value 0.932 | locus YGL167C, strain pmr1, stronger effect = lower value 0.988 | locus YGL173C, strain kem1, stronger effect = lower value 0.975 | locus YGL227W, strain vid30, stronger effect = lower value 1 | locus YGL240W, strain doc1, stronger effect = lower value 0.956 | locus YGL248W, strain PDE1, stronger effect = lower value 0.923 | locus YGL253W, strain hxk2, stronger effect = lower value 0.99 | locus YGR135W, strain pre9, stronger effect = lower value 0.947 | locus YGR252W, strain gcn5, stronger effect = lower value 0.802 | locus YHR013C, strain ard1, stronger effect = lower value 0.951 | locus YHR027C, strain rpn1, stronger effect = lower value 0.983 | locus YHR030C, strain SLT2, stronger effect = lower value 0.98 and 1.06 | locus YHR079C, strain IRE1 (second series), stronger effect = lower value 0.988 | locus YHR079C, strain IRE1, stronger effect = lower value 1.05 | locus YHR094C, strain hxt1, stronger effect = lower value 0.99 | locus YHR129C, strain ARP1, stronger effect = lower value 0.93 | locus YHR142W, strain chs7, stronger effect = lower value 0.973 | locus YHR200W, strain rpn10, stronger effect = lower value 0.958 | locus YIL066C, strain RNR3, stronger effect = lower value 0.873 | locus YIL073C, strain SPO22, stronger effect = lower value 0.702 | locus YIL125W, strain kgd1, stronger effect = lower value 0.97 | locus YIR030C, strain dcg1, stronger effect = lower value 0.997 | locus YJL092W, strain hpr5, stronger effect = lower value 0.994 | locus YJL095W, strain BCK1 (second series), stronger effect = lower value 0.996 | locus YJL115W, strain asf1, stronger effect = lower value 0.971 | locus YJL129C, strain trk1, stronger effect = lower value 0.912 | locus YJL134W, strain LCB3, stronger effect = lower value 0.986 | locus YJL154C, strain vps35, stronger effect = lower value 0.984 | locus YJL164C, strain tpk1, stronger effect = lower value 0.985 | locus YJL166W, strain qcr8, stronger effect = lower value 0.994 | locus YJL168C, strain set2, stronger effect = lower value 0.981 | locus YJL187C, strain SWE1, stronger effect = lower value 0.975 | locus YJR043C, strain POL32, stronger effect = lower value 0.921
0.733 (active) and 1.08 (inactive): locus YJL095W, strain BCK1, stronger effect = lower value
